# The panel holds about 79,000 compounds, 15% with a hit somewhere; the sample as a whole holds those more often. A number with no mark means an inactive call. Active and inactive are the calls of the source. Cut-off read from the data, not from the text of the source: active = growth inhibition above about 70%; inactive = the rest.
# How the values were obtained:
# [1] = NCI Yeast Anticancer Drug Screen. Data for the rad52 strain (AID 147);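 note: 0% = growth of vehicle-treated control cultures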; conditions: S. cerevisiae rad52 mutant growth inhibition, stronger effect = higher value
# Summary of the method: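 Genetically altered yeast (DNA damage repair defect) treated with compound; inhibition calculated relative to vehicle.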
# [2] = NCI Yeast Anticancer Drug Screen. Data for the wt1 strain (AID 149);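 note: 0% = growth of vehicle-treated wt1 cultures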; conditions: S. cerevisiae wt1 strain (SPY 50644) growth inhibition, stronger effect = higher value
# Summary of the method: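 Growth inhibition read against vehicle controls after compound exposure of the wt1 yeast strain.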
# [3] = NCI Yeast Anticancer Drug Screen. Data for the rad50EPP+ strain (AID 151);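 note: 0% = growth of vehicle-treated control cultures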; conditions: S. cerevisiae rad50 mutant strain, stronger effect = higher value
# Summary of the method: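 Strain rad50EPP+; compound exposure; % growth inhibition vs vehicle.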
# [4] = NCI Yeast Anticancer Drug Screen. Data for the mgt1 strain (AID 153); conditions: S. cerevisiae mgt1 mutant growth inhibition, stronger effect = higher value
# Summary of the method: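 Read-out: yeast growth inhibition vs vehicle control. Strain mgt1, drawn from a panel altered in DNA damage repair or cell cycle control.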
# [5] = NCI Yeast Anticancer Drug Screen. Data for the rad50 strain (AID 155);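 note: 0% = growth of vehicle-only cultures of the same strain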; conditions: S. cerevisiae rad50 strain growth inhibition, stronger effect = higher value
# Summary of the method: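 Readout: growth inhibition relative to vehicle-treated cultures. Compound exposure was carried out in a genetically defined yeast strain deficient in DNA damage repair.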
# [6] = NCI Yeast Anticancer Drug Screen. Data for the mec2-1 strain (AID 157); conditions: S. cerevisiae mec2-1 strain, stronger effect = higher value
# Summary of the method: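 Cells of the genetically defined mec2-1 yeast strain are incubated with test compound. Inhibition of growth is calculated against vehicle-treated controls.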
# [7] = NCI Yeast Anticancer Drug Screen. Data for the rad14 strain (AID 159);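 note: 0% = growth of vehicle-treated control cultures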; conditions: S. cerevisiae rad14 strain growth inhibition, stronger effect = higher value
# Summary of the method: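 Growth inhibition vs vehicle controls; genetically altered yeast strain (DNA damage repair defect) treated with test compounds.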
# [8] = NCI Yeast Anticancer Drug Screen. Data for the sgs1 mgt1 strain (AID 161);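 note: 0% = growth of cultures given vehicle only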; conditions: S. cerevisiae sgs1 mgt1 strain, stronger effect = higher value
# Summary of the method: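 Mutant yeast exposed to compound; growth scored against vehicle-only wells.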
# [9] = NCI Yeast Anticancer Drug Screen. Data for the CLN2oe strain (AID 163);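 note: 0% = growth of vehicle-only control cultures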; conditions: S. cerevisiae CLN2oe strain, stronger effect = higher value
# Summary of the method: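 Strain altered in cell-cycle control, incubated with compound; growth compared to solvent-treated controls.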
# [10] = NCI Yeast Anticancer Drug Screen. Data for the cln2 rad14 strain (AID 165);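 note: 0% = growth equal to vehicle treated cultures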; conditions: S. cerevisiae cln2 rad14 strain, stronger effect = higher value
# Summary of the method: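 The screen exposed genetically defined yeast (cln2 rad14) to test compounds and scored growth inhibition relative to vehicle-treated controls.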
# [11] = NCI Yeast Anticancer Drug Screen. Data for the bub3 strain (AID 167); conditions: S. cerevisiae bub3 mutant strain, stronger effect = higher value
# Summary of the method: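 Readout: yeast growth inhibition, expressed relative to vehicle-only wells. The test organism is a mutant strain from a panel with lesions in DNA repair or checkpoint genes.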
# [12] = NCI Yeast Anticancer Drug Screen. Data for the wt2 strain (AID 169);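 note: 0% = growth of vehicle-treated yeast cultures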; conditions: S. cerevisiae wt2 strain growth inhibition, stronger effect = higher value
# Summary of the method: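 Steps: yeast strain treated with compound; growth recorded; inhibition calculated relative to cultures given vehicle alone.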
# [13] = NCI Yeast Anticancer Drug Screen. Data for the mlh1 strain (AID 171);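 note: 0% = growth of vehicle-treated control cultures of the same strain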; conditions: S. cerevisiae mlh1 strain growth inhibition, stronger effect = higher value
# Summary of the method: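 Yeast screen: mutant strain plus compound, growth scored against vehicle control wells.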
# [14] = NCI Yeast Anticancer Drug Screen. Data for the sgs1 strain (AID 173);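 note: 0% = growth of vehicle-only control cultures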; conditions: S. cerevisiae sgs1 mutant, stronger effect = higher value
# Summary of the method: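 Inhibition of yeast growth served as the measure. The mutant strain was treated with each compound, and growth was normalised to cultures receiving vehicle alone.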
# [15] = NCI Yeast Anticancer Drug Screen. Data for the mlh1 rad18 strain (AID 175); conditions: S. cerevisiae mlh1 rad18 strain growth inhibition, stronger effect = higher value
# Summary of the method: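 Compound-treated yeast growth, normalised to vehicle controls. Strain bears defined DNA repair mutations.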
# [16] = NCI Yeast Anticancer Drug Screen. Data for the rad18 strain (AID 177); conditions: S. cerevisiae rad18 mutant growth inhibition, stronger effect = higher value
# Summary of the method: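 Inhibition values reflect reduced yeast growth compared with vehicle-treated controls, using a strain engineered with a DNA damage repair defect.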
# [17] = at 5.0 µM (retest, dose inferred, filed as 0.5)
# [18] = at 50.0 µM (retest, dose inferred, filed as 5.0)
smiles,measurement,setting,value
Cn1ncc2cc3c(Nc4ccc(Cl)cc4)cccc3nc21,growth inhibition,[1]; at 1.2 µM,2%
same,growth inhibition,[1]; at 3.7 µM,2%
same,growth inhibition,[1]; at 11.0 µM,6%
same,growth inhibition,[1]; at 33.0 µM,39%
same,growth inhibition,[1]; at 100.0 µM,96% (active)
same,growth inhibition,[2]; at 1.2 µM,0%
same,growth inhibition,[2]; at 3.7 µM,-2%
same,growth inhibition,[2]; at 11.0 µM,-2%
same,growth inhibition,[2]; at 33.0 µM,0%
same,growth inhibition,[2]; at 100.0 µM,12%
same,growth inhibition,[3]; at 1.2 µM,0%
same,growth inhibition,[3]; at 3.7 µM,1%
same,growth inhibition,[3]; at 11.0 µM,2%
same,growth inhibition,[3]; at 33.0 µM,7%
same,growth inhibition,[3]; at 100.0 µM,36%
same,growth inhibition,[4]; at 1.2 µM,-1%
same,growth inhibition,[4]; at 3.7 µM,0%
same,growth inhibition,[4]; at 11.0 µM,-4%
same,growth inhibition,[4]; at 33.0 µM,-3%
same,growth inhibition,[4]; at 100.0 µM,9%
same,growth inhibition,[5]; at 1.2 µM,2%
same,growth inhibition,[5]; at 3.7 µM,5%
same,growth inhibition,[5]; [17],25%
same,growth inhibition,[5]; at 11.0 µM,10%
same,growth inhibition,[5]; at 33.0 µM,42%
same,growth inhibition,[5]; [18],83% (active)
same,growth inhibition,[5]; at 50.0 µM,59.9%
same,growth inhibition,[5]; at 100.0 µM,95% (active)
same,growth inhibition,[6]; at 1.2 µM,-5%
same,growth inhibition,[6]; at 3.7 µM,-7%
same,growth inhibition,[6]; [17],0%
same,growth inhibition,[6]; at 11.0 µM,-3%
same,growth inhibition,[6]; at 33.0 µM,-4%
same,growth inhibition,[6]; [18],5%
same,growth inhibition,[6]; at 50.0 µM,8.6%
same,growth inhibition,[6]; at 100.0 µM,6%
same,growth inhibition,[7]; at 1.2 µM,-2%
same,growth inhibition,[7]; at 3.7 µM,-2%
same,growth inhibition,[7]; at 11.0 µM,-3%
same,growth inhibition,[7]; at 33.0 µM,-3%
same,growth inhibition,[7]; at 100.0 µM,29%
same,growth inhibition,[8]; [17],-1%
same,growth inhibition,[8]; [18],-2%
same,growth inhibition,[8]; at 50.0 µM,-10.4%
same,growth inhibition,[9]; at 1.2 µM,-5%
same,growth inhibition,[9]; at 3.7 µM,-4%
same,growth inhibition,[9]; at 11.0 µM,-5%
same,growth inhibition,[9]; at 33.0 µM,-3%
same,growth inhibition,[9]; at 100.0 µM,-6%
same,growth inhibition,[10]; [17],-11%
same,growth inhibition,[10]; [18],1%
same,growth inhibition,[10]; at 50.0 µM,-6%
same,growth inhibition,[11]; at 1.2 µM,-3%
same,growth inhibition,[11]; at 3.7 µM,-5%
same,growth inhibition,[11]; [17],-7%
same,growth inhibition,[11]; at 11.0 µM,-7%
same,growth inhibition,[11]; at 33.0 µM,-11%
same,growth inhibition,[11]; [18],1%
same,growth inhibition,[11]; at 50.0 µM,44.6%
same,growth inhibition,[11]; at 100.0 µM,-7%
same,growth inhibition,[12]; at 1.2 µM,-1%
same,growth inhibition,[12]; at 3.7 µM,-2%
same,growth inhibition,[12]; at 11.0 µM,-2%
same,growth inhibition,[12]; at 33.0 µM,-2%
same,growth inhibition,[12]; at 100.0 µM,20%
same,growth inhibition,[13]; at 1.2 µM,0%
same,growth inhibition,[13]; at 3.7 µM,-4%
same,growth inhibition,[13]; at 11.0 µM,-2%
same,growth inhibition,[13]; at 33.0 µM,-2%
same,growth inhibition,[13]; at 100.0 µM,26%
same,growth inhibition,[14]; at 1.2 µM,-2%
same,growth inhibition,[14]; at 3.7 µM,-2%
same,growth inhibition,[14]; at 11.0 µM,-3%
same,growth inhibition,[14]; at 33.0 µM,0%
same,growth inhibition,[14]; at 100.0 µM,42%
same,growth inhibition,[15]; [17],-2%
same,growth inhibition,[15]; [18],7%
same,growth inhibition,[15]; at 50.0 µM,2.05%
same,growth inhibition,[16]; at 1.2 µM,-2%
same,growth inhibition,[16]; at 3.7 µM,-4%
same,growth inhibition,[16]; at 11.0 µM,-3%
same,growth inhibition,[16]; at 33.0 µM,-2%
same,growth inhibition,[16]; at 100.0 µM,52%
CCOC(=O)[C@]1(Br)CC[C@@]1(Br)C(=O)OCC,growth inhibition,[1]; at 1.2 µM,-78%
same,growth inhibition,[1]; at 3.7 µM,-24%
same,growth inhibition,[1]; at 11.0 µM,31%
same,growth inhibition,[1]; at 33.0 µM,95% (active)
same,growth inhibition,[1]; at 100.0 µM,97% (active)
same,growth inhibition,[2]; at 1.2 µM,-44%
same,growth inhibition,[2]; at 3.7 µM,-33%
same,growth inhibition,[2]; at 11.0 µM,-3%
same,growth inhibition,[2]; at 33.0 µM,98% (active)
same,growth inhibition,[2]; at 100.0 µM,99% (active)
same,growth inhibition,[3]; at 1.2 µM,-13%
same,growth inhibition,[3]; at 3.7 µM,-6%
same,growth inhibition,[3]; at 11.0 µM,29%
same,growth inhibition,[3]; at 33.0 µM,75% (active)
same,growth inhibition,[3]; at 100.0 µM,94% (active)
same,growth inhibition,[4]; at 1.2 µM,-23%
same,growth inhibition,[4]; at 3.7 µM,-23%
same,growth inhibition,[4]; at 11.0 µM,23%
same,growth inhibition,[4]; at 33.0 µM,96% (active)
same,growth inhibition,[4]; at 100.0 µM,100% (active)
same,growth inhibition,[5]; at 1.2 µM,-8%
same,growth inhibition,[5]; at 3.7 µM,7%
same,growth inhibition,[5]; [17],26%
same,growth inhibition,[5]; at 11.0 µM,23%
same,growth inhibition,[5]; at 33.0 µM,94% (active)
same,growth inhibition,[5]; [18],67%
same,growth inhibition,[5]; at 50.0 µM,89% (active)
same,growth inhibition,[5]; at 100.0 µM,98% (active)
same,growth inhibition,[6]; at 1.2 µM,-38%
same,growth inhibition,[6]; at 3.7 µM,-25%
same,growth inhibition,[6]; [17],29%
same,growth inhibition,[6]; at 11.0 µM,27%
same,growth inhibition,[6]; at 33.0 µM,97% (active)
same,growth inhibition,[6]; [18],80% (active)
same,growth inhibition,[6]; at 50.0 µM,93.1% (active)
same,growth inhibition,[6]; at 100.0 µM,99% (active)
same,growth inhibition,[7]; at 1.2 µM,-53%
same,growth inhibition,[7]; at 3.7 µM,-31%
same,growth inhibition,[7]; at 11.0 µM,14%
same,growth inhibition,[7]; at 33.0 µM,94% (active)
same,growth inhibition,[7]; at 100.0 µM,99% (active)
same,growth inhibition,[8]; [17],-7%
same,growth inhibition,[8]; [18],-36%
same,growth inhibition,[8]; at 50.0 µM,91.8% (active)
same,growth inhibition,[9]; at 1.2 µM,-3%
same,growth inhibition,[9]; at 3.7 µM,15%
same,growth inhibition,[9]; at 11.0 µM,15%
same,growth inhibition,[9]; at 33.0 µM,91% (active)
same,growth inhibition,[9]; at 100.0 µM,99% (active)
same,growth inhibition,[10]; [17],-7%
same,growth inhibition,[10]; [18],-76%
same,growth inhibition,[10]; at 50.0 µM,87.3% (active)
same,growth inhibition,[11]; at 1.2 µM,-38%
same,growth inhibition,[11]; at 3.7 µM,-44%
same,growth inhibition,[11]; [17],2%
same,growth inhibition,[11]; at 11.0 µM,-19%
same,growth inhibition,[11]; at 33.0 µM,81% (active)
same,growth inhibition,[11]; [18],-38%
same,growth inhibition,[11]; at 50.0 µM,91.4% (active)
same,growth inhibition,[11]; at 100.0 µM,96% (active)
same,growth inhibition,[13]; at 1.2 µM,-37%
same,growth inhibition,[13]; at 3.7 µM,-29%
same,growth inhibition,[13]; at 11.0 µM,35%
same,growth inhibition,[13]; at 33.0 µM,97% (active)
same,growth inhibition,[13]; at 100.0 µM,99% (active)
same,growth inhibition,[14]; at 1.2 µM,-27%
same,growth inhibition,[14]; at 3.7 µM,-22%
same,growth inhibition,[14]; at 11.0 µM,43%
same,growth inhibition,[14]; at 33.0 µM,96% (active)
same,growth inhibition,[14]; at 100.0 µM,99% (active)
same,growth inhibition,[15]; [17],57%
same,growth inhibition,[15]; [18],93% (active)
same,growth inhibition,[15]; at 50.0 µM,91% (active)
same,growth inhibition,[16]; at 1.2 µM,-58%
same,growth inhibition,[16]; at 3.7 µM,-43%
same,growth inhibition,[16]; at 11.0 µM,8%
same,growth inhibition,[16]; at 33.0 µM,93% (active)
same,growth inhibition,[16]; at 100.0 µM,99% (active)

# From PubChem BioAssay (NCI)
